This is part of a sample that, as a whole, favours compounds with a hit. Of some 83,000 tested, about 20% had one in any assay.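 Note: values are percent growth. 100 is the growth of untreated cells, values between 100 and 0 indicate rising inhibition; between -100 and 0 indicates cell death.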 Calls of active or inactive are those of the source.
What follows are compounds tested on HOP-92 NSCLC (assay: NCI-60 one-dose screen, 48 h (100 = growth as untreated, 0 = no growth, -100 = all killed)). Details: 10 µM unless noted.
Method: Growth inhibition of the HOP-92 human Non-Small Cell Lung tumor cell line is measured as a screen for anti-cancer activity. Cells are grown in 96 well plates and exposed to the test compound for 48 hours. Compounds are tested at a single concentration, which is 10^-5 M for most compounds. The reported endpoint is percent growth (GI% or GIPRCNT), where numbers from 0 - 100% represent growth inhibition, and numbers from -100% - 0 represent cell death. For example, a value of 40 represents 60% growth inhibition. A value of 0 means no net growth occurred over the course of the experiment. A value of -40 indicates 40% of cells at the beginning of the experiment died by the end of the experiment. A value of -100 means all cells are dead at the end of the experiment.
NCI-60 Human Tumor Cell Lines Screen was performed using the standard one-dose NCI protocol, which is described in more detail at https://dtp.cancer.gov/discovery_development/nci-60/default.htm.
Compounds with GIPRCNT values below 10 were considered active. Activity score was based on GIPRCNT using the following formula: […]
Score is 0 for GIPRCNT values of 100 or above, 50 for GIPRCNT values of 0, and 100 for GIPRCNT values of -100.

Q: For `Clc1ccc(-c2ccc(OCCCN3CCN(c4ccncc4)CC3)cc2)cc1`, which growth is on record?
A: 15.9% (inactive)

Q: With `COc1ccc(/C=C/c2nc3ccccc3nc2Nc2cccc(C)c2)cc1` as the compound, how does the growth read?
A: 99.3% (inactive)

Q: Which growth does the source give for `O=C(Nc1cccc(-n2cnc3cc(-c4ccc(O)cc4)ccc32)c1)C1CC1` here?
A: 125% (inactive)

Q: `CCOC(=O)C(N=Nc1ccc(S(=O)(=O)N=C(N)N)cc1)C(C)=O` (stereo not given) was tested. Which growth did it give?
A: 99.9% (inactive)

Q: For `C/C(=N\N=C\c1cc([N+](=O)[O-])ccc1Cl)c1ccc2c(c1)Nc1ccccc1S2`, which growth is on record?
A: 54.1% (inactive)

Q: `Cc1ccc(C(=O)C(c2c[nH]c3ccccc23)c2c[nH]c3ccccc23)cc1` was tested. Which growth did it give?
A: 89.9% (inactive)

Q: `COc1cc2c(c(OC)c1OC)C(=O)CC(c1cccc(NC(=O)c3cccc(NC(=O)[C@H](C)NC(=O)OC(C)(C)C)c3)c1)O2` (stereo not given in full) was tested. Which growth did it give?
A: 74.4% (inactive)

Q: `CCCCCCCCOc1cccc(S(=O)(=O)Nc2ccc(C)cc2C(=O)O)c1` was tested. Which growth did it give?
A: 80.1% (inactive)

Q: How did the growth turn out when `C/C(=N\N=C1/C(=O)Nc2ccc(Cl)cc21)c1ccc2c(c1)Nc1ccccc1S2` was run?
A: -10.5% (active)

Q: `COc1ccc(C(=O)/C=C/c2ccc(Oc3nc(Nc4ccc(F)cc4)nc(N(C)C)n3)c(OC)c2)cc1` was tested. Which growth did it give?
A: 57.4% (inactive)

Q: Which growth does the source give for `CSc1ccc(C(=O)Nc2ccc3nn(/C(C#N)=C/c4ccccn4)nc3c2)cc1` here?
A: -48.5% (active)

Q: Which growth does the source give for `CCCCSc1nc(NCCc2c[nH]c3ccccc23)c(C#N)c(-c2ccc(F)cc2)n1` here?
A: 55.7% (inactive)

Q: Which growth does the source give for `O=C(/C=C/c1ccc(-c2ccccc2)cc1)c1nc2ccccc2n1Cc1ccc(F)cc1` here?
A: 35.4% (inactive)

Q: For `C=C1CC[C@@H]2[C@]3(C)COC(c4cn(-c5ccccc5)nc4-c4cccc([N+](=O)[O-])c4)O[C@@H]3CC[C@@]2(C)[C@@H]1C/C=C1/C(=O)OC[C@H]1O` (stereo not given in full), which growth is on record?
A: -84.3% (active)

Q: For `C=C1CC[C@@H]2[C@]3(C)COC(c4cn[nH]c4-c4ccc(OC)cc4)O[C@@H]3CC[C@@]2(C)[C@@H]1C/C=C1/C(=O)OCC1O` (stereo not given in full), which growth is on record?
A: -34.5% (active)

Q: How did the growth turn out when `CC(=O)OC[C@@]1(C)C2CC[C@]3(C)C(CC=C4C5CC(C)(C)CC[C@]5(C(=O)Nc5ccc(F)cc5)CC[C@]43C)[C@@]2(C)C[C@@H](OC(C)=O)[C@@H]1OC(C)=O` (stereo not given in full) was run?
A: 54.2% (inactive)

Q: `COc1cc(C2CC(c3cc(OC)c(OC)c(OC)c3)=Nc3c(N)nc(N)nc3N2)ccc1Oc1nc(NCCO)nc(N2CCOCC2)n1` (stereo not given) was tested. Which growth did it give?
A: 103% (inactive)

Q: Which growth does the source give for `CC(=O)OCC1OC(OC2C(COC(C)=O)OC(n3cc(COc4ccc5ccc(=O)oc5c4)nn3)C(OC(C)=O)C2OC(C)=O)C(OC(C)=O)C(OC(C)=O)C1OC(C)=O` (stereo not given) here?
A: 94.4% (inactive)

Q: Which growth does the source give for `Cc1ccc(NC(=O)CN2CCN(c3ncnc4c3cnn4-c3ccccc3)CC2)cc1` here?
A: 90.9% (inactive)

Q: For `COc1ccc(/C=C2\C(=O)Nc3ccc(Cl)cc32)cc1OCc1ccccn1`, which growth is on record?
A: -12.7% (active)

Q: With `COc1ccc2oc(=O)c(C3(C)NC(=O)c4c(/C=C/C(=O)OC(C)(C)C)cccc4N3)cc2c1` (stereo not given) as the compound, how does the growth read?
A: 32.9% (inactive)

Q: `O=C(c1ccccc1)C(c1c[nH]c2ccccc12)c1c[nH]c2ccccc12` was tested. Which growth did it give?
A: 76.7% (inactive)

Q: `COc1ccc(NC(=O)Cn2c(O)c(N=Nc3ccc(S(N)(=O)=O)cc3)c3ccccc32)cc1` was tested. Which growth did it give?
A: 79.6% (inactive)

Q: `CC1=C(C(=O)c2ccccc2)C(c2cccc3ccccc23)n2c(nc3ccccc32)N1` (stereo not given) was tested. Which growth did it give?
A: 60.4% (inactive)

Q: With `O=c1[nH]c2ccccc2cc1CSc1cccc(Nc2nccc(-c3ccc4ccccc4c3)n2)c1` as the compound, how does the growth read?
A: 117% (inactive)

Q: For `COC(=O)/C=C/c1cccc2c1C(=O)NC(C)(c1cc3ccccc3oc1=O)N2` (stereo not given), which growth is on record?
A: 50.7% (inactive)

Q: `NS(=O)(=O)c1ccc(-n2cc(-c3cccc(NC(=O)c4cc(Cl)cc(Cl)c4)c3)nn2)cc1` was tested. Which growth did it give?
A: 98.4% (inactive)

Q: How did the growth turn out when `S=C(NCCc1ccccc1)Nc1ccc(OCc2nc3ccccc3[nH]2)cc1` was run?
A: 100% (inactive)

Q: How did the growth turn out when `COCOc1cc2oc(C(=O)N[C@@H](Cc3ccccc3)C(O)C(=O)NCc3ccccc3)c(C)c(=O)c2cc1OCOC` (stereo not given in full) was run?
A: 14.4% (inactive)

Q: With `O=C(COc1ccc(NC(=O)Nc2ccccc2)cc1)N=Nc1c(O)[nH]c2ccc([N+](=O)[O-])cc12` as the compound, how does the growth read?
A: -72.4% (active)

Q: With `Cn1cc(-c2nnc(N)nc2-c2c[nH]c3ccccc23)c2cccnc21` as the compound, how does the growth read?
A: 87.1% (inactive)

Q: How did the growth turn out when `CN(C)CCOc1ccc(C(=O)C2[C@H](c3ccc(Cl)cc3)[C@@H](c3ccccc3)NC23C(=O)Nc2ccc(Br)cc23)cc1` (stereo not given in full) was run?
A: 23.5% (inactive)

Q: For `COc1ccc(-c2nc(SCC(C)C)nc(NCCc3c[nH]c4ccccc34)c2C#N)cc1`, which growth is on record?
A: 50.3% (inactive)

Q: With `CN(C)CCn1c2ccccc2c2nc3ccc([N+](=O)[O-])cc3nc21` as the compound, how does the growth read?
A: 28.9% (inactive)

Q: `COc1ccc(-c2nnc3ccc(N/N=C/c4ccc(C)cc4)nn23)cc1` was tested. Which growth did it give?
A: 18.9% (inactive)

Q: For `CSc1ccc(NC(=O)c2ccc3nn(/C(C#N)=C/c4ccccn4)nc3c2)cc1`, which growth is on record?
A: -33.9% (active)

Q: `Cc1ccc([C@H]2C(C(=O)c3ccc(Cl)cc3)C3(N[C@@H]2c2ccccc2)C(=O)Nc2ccc(Cl)cc23)cc1` (stereo not given in full) was tested. Which growth did it give?
A: 16.6% (inactive)

Q: `C=CC[N+](C)(C)CCn1c2ccccc2c2nc3cc(C)c(C)cc3nc21` was tested. Which growth did it give?
A: 111% (inactive)

Q: How did the growth turn out when `COc1cc(/C=C/C(=O)c2nnn(-c3ccc(Cl)cc3)c2C)cc(OC)c1OC` was run?
A: 38.7% (inactive)

Q: Which growth does the source give for `C#CCOc1cc(N(CC)CC)ccc1C(C(=O)NC(C)(C)C)N(C(=O)C1CCc2cc(F)ccc2O1)c1ccc(F)cc1` (stereo not given) here?
A: 39.8% (inactive)

From PubChem BioAssay (NCI)
